Experiment [1] has as its target Mitogen-activated protein kinase 3 (Homo sapiens) (UniProt P27361). As to conditions: at 1 µM.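 Also: values are mean percent inhibition of MAPK3.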
Experiment [2] concerns the target SRSF protein kinase 3 (Homo sapiens) (UniProt Q9UPE1). As to conditions: at 0.1 µM.
For experiment [3] the target is unchanged. As to conditions: at 1 µM.
Experiment [4] concerns the target Mitogen-activated protein kinase 14 (Homo sapiens) (UniProt Q16539). Conditions: at 0.1 µM.
Experiment [5] has the same target. As to conditions: at 1 µM.
Experiment [6] concerns the target Mitogen-activated protein kinase 11 (Homo sapiens) (UniProt Q15759). Conditions: at 0.1 µM.
Experiment [7] shares this target. As to conditions: at 1 µM.
In experiment [8] the target is T1, Mitogen-activated protein kinase 13 (Homo sapiens) (UniProt O15264).
T1 sequence (whole entry): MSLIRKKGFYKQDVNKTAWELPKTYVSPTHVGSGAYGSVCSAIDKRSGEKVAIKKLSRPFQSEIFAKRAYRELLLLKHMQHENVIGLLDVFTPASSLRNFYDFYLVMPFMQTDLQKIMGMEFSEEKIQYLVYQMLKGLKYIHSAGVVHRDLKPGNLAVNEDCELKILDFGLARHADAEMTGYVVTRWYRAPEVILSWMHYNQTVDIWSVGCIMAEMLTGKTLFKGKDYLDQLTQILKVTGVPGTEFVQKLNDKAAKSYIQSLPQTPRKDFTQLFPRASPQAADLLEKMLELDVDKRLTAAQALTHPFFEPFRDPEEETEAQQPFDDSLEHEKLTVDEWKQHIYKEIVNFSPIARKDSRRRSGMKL
Conditions: at 0.1 µM.

In experiment [9] the target is T1, Mitogen-activated protein kinase 13 (Homo sapiens). As to conditions: at 1 µM.
The target of experiment [10] is T2, Mitogen-activated protein kinase 12 (Homo sapiens) (UniProt P53778).
T2 sequence (whole entry): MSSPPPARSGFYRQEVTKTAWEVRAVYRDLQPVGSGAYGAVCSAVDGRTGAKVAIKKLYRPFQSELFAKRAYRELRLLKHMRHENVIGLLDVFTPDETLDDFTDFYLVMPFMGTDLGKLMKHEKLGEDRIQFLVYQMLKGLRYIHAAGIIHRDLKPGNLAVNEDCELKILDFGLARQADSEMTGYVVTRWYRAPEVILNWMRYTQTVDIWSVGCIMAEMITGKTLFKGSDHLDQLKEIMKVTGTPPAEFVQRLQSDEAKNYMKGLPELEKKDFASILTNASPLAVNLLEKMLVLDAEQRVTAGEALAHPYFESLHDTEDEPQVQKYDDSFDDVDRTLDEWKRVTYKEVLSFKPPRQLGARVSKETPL
As to conditions: at 0.1 µM.

Experiment [11] concerns the target T2, Mitogen-activated protein kinase 12 (Homo sapiens). Conditions: at 1 µM.
In experiment [12] the target is SRSF protein kinase 1 (Homo sapiens) (UniProt Q96SB4). As to conditions: at 0.1 µM.
The target is the same in experiment [13]. As to conditions: at 1 µM.
The target in experiment [14] is Phosphatidylinositol 4,5-bisphosphate 3-kinase catalytic subunit alpha isoform (Homo sapiens) (UniProt P42336). As to conditions: at 0.1 µM.
For experiment [15] the target is unchanged. As to conditions: at 1 µM.
In experiment [16] the target is T3, Phosphatidylinositol 4,5-bisphosphate 3-kinase catalytic subunit delta isoform (Homo sapiens) (UniProt O00329).
T3 sequence (whole entry): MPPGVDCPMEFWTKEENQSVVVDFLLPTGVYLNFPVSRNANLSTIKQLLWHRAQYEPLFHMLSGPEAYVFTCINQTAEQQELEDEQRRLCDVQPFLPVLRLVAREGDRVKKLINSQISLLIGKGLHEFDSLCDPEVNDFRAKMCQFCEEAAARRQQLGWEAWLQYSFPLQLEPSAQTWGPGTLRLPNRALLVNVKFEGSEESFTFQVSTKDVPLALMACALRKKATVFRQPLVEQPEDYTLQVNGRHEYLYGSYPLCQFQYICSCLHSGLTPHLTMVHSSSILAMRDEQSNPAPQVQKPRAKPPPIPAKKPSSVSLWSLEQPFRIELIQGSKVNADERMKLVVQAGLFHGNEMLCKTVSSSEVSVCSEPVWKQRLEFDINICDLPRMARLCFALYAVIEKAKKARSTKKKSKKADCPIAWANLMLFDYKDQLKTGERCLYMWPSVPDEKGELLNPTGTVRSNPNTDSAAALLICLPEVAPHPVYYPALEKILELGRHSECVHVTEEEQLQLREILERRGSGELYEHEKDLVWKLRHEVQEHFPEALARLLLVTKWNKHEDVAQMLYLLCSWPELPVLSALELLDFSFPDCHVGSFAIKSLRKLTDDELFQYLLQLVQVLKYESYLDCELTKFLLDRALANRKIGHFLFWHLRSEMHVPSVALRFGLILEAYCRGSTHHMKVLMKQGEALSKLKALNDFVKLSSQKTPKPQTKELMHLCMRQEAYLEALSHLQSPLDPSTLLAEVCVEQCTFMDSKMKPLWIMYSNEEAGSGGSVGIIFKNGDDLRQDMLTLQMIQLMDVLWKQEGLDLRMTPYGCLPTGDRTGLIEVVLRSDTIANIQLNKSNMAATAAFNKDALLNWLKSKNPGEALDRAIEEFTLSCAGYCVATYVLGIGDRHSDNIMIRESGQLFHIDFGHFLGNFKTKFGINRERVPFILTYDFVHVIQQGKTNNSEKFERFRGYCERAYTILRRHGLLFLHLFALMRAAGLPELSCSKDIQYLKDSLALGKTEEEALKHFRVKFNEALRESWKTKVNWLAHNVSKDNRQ
Conditions: at 0.1 µM.

Experiment [17] addresses T3, Phosphatidylinositol 4,5-bisphosphate 3-kinase catalytic subunit delta isoform (Homo sapiens). Conditions: at 1 µM.
In experiment [18] the target is Phosphatidylinositol 4-kinase beta (Homo sapiens) (UniProt Q9UBF8). As to conditions: at 0.1 µM.
Experiment [19] has the same target. As to conditions: at 1 µM.
Experiment [20] deals with Sphingosine kinase 1 (Homo sapiens) (UniProt Q9NYA1). Conditions: at 0.1 µM.

This note sets out measurements from ChEMBL document CHEMBL1961873, “Compounds: GSK PKIS; Assays: Nanosyn kinase panel” (2012).

Phosphatidylinositol 4-kinase beta (Homo sapiens), sequence (Q9UBF8 2-816 limits assumed): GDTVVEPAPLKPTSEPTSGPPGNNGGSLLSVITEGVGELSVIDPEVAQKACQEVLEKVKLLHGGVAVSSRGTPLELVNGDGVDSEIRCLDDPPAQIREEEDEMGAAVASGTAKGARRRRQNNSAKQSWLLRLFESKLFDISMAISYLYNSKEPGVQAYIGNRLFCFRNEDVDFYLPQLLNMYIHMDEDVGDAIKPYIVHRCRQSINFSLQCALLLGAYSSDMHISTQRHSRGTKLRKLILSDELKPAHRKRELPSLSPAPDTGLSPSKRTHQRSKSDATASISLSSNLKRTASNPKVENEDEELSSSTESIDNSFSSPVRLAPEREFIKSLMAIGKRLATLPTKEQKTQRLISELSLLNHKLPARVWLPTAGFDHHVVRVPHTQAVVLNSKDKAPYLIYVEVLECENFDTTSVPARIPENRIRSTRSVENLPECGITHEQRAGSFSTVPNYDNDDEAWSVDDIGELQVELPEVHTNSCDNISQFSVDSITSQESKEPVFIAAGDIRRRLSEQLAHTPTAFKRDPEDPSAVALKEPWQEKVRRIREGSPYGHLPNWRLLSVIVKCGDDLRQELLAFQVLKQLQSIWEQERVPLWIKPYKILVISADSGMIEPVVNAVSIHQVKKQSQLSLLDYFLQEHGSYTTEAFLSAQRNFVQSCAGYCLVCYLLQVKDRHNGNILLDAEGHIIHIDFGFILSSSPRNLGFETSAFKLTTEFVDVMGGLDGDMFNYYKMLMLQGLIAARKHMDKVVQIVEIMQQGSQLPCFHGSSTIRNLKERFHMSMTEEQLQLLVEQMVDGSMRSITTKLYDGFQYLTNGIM
Mitogen-activated protein kinase 11 (Homo sapiens), sequence (Q15759 whole entry): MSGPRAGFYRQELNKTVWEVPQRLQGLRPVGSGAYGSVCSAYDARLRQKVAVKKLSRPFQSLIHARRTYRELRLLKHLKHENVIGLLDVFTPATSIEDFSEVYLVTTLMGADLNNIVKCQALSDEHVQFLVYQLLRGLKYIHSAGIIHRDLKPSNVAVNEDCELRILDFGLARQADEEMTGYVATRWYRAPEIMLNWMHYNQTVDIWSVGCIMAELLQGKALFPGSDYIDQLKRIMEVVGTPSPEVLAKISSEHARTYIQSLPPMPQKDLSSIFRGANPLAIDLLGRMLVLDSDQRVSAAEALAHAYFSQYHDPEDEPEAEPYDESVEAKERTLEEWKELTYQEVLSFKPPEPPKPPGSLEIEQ
SRSF protein kinase 3 (Homo sapiens), sequence (Q9UPE1 whole entry): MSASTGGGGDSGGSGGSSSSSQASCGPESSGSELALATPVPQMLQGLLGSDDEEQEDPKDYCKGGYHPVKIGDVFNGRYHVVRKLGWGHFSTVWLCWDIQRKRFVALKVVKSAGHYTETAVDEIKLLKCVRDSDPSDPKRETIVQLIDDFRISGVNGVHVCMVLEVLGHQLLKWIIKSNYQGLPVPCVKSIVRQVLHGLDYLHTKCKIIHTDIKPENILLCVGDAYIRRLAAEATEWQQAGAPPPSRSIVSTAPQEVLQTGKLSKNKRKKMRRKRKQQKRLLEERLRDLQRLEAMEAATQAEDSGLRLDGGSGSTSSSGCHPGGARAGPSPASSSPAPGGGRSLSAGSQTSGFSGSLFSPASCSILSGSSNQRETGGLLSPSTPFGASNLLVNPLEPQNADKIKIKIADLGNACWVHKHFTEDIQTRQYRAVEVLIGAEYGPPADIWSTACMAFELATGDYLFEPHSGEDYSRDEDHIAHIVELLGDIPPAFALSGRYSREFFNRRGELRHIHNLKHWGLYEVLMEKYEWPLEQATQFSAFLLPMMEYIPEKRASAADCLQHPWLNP
Sphingosine kinase 1 (Homo sapiens), sequence (Q9NYA1 whole entry): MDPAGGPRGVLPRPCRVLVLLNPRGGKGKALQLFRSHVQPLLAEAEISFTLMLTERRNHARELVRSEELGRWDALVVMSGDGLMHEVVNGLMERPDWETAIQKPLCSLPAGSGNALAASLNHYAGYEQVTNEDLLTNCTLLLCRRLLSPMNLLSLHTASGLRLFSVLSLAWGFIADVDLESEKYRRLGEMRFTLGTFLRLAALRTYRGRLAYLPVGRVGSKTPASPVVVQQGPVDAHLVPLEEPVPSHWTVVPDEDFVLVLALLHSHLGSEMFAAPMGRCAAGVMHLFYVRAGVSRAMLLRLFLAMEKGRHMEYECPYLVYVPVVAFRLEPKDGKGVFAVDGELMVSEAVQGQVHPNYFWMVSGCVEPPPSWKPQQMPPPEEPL
Mitogen-activated protein kinase 14 (Homo sapiens), sequence (Q16539 whole entry): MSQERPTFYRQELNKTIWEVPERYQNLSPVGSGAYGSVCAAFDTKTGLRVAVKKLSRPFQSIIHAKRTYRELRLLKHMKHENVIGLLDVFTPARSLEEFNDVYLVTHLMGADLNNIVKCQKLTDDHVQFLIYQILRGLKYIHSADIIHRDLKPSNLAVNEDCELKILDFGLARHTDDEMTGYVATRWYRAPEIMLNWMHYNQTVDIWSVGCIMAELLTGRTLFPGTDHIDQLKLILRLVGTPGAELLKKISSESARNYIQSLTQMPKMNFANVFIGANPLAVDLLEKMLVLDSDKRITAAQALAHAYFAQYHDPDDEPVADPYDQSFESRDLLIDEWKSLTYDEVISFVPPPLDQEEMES
Mitogen-activated protein kinase 3 (Homo sapiens), sequence (P27361 whole entry): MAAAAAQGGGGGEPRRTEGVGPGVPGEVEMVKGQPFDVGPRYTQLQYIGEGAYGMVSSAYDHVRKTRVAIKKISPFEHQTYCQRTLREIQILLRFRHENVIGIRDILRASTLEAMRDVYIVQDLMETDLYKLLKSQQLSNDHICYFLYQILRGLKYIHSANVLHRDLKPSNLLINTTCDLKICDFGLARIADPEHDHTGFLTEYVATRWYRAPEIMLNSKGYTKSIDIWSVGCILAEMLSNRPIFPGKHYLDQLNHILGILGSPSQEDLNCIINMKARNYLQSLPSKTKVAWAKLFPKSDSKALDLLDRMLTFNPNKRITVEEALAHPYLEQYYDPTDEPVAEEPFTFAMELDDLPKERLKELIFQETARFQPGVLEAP
Phosphatidylinositol 4,5-bisphosphate 3-kinase catalytic subunit alpha isoform (Homo sapiens), sequence (P42336 whole entry, canonical isoform): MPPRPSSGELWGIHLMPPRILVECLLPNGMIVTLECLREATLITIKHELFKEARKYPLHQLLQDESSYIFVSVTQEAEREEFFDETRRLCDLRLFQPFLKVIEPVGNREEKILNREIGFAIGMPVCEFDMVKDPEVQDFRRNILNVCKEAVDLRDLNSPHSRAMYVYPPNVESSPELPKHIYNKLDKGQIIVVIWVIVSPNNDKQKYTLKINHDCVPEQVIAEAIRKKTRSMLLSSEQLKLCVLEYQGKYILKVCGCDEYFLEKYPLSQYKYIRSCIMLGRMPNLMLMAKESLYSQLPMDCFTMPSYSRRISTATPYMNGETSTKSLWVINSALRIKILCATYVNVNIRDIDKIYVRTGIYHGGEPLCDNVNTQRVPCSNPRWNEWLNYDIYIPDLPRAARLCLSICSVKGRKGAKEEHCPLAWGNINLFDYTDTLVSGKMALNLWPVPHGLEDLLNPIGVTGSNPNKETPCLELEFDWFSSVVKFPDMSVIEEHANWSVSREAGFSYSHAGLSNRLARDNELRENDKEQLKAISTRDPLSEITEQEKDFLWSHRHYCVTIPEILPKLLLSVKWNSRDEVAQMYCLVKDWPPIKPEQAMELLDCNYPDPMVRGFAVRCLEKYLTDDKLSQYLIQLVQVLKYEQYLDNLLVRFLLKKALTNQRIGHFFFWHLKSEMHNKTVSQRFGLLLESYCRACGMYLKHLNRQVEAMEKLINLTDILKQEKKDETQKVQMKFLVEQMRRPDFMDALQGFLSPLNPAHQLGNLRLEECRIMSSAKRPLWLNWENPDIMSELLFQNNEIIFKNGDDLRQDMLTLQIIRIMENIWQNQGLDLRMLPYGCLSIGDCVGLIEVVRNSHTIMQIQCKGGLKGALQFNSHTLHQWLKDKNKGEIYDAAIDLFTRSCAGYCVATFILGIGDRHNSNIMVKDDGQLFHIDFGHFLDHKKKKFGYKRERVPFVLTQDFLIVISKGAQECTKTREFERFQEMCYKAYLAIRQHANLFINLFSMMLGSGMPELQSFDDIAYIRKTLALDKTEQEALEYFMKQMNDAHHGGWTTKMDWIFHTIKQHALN
SRSF protein kinase 1 (Homo sapiens), sequence (Q96SB4 whole entry): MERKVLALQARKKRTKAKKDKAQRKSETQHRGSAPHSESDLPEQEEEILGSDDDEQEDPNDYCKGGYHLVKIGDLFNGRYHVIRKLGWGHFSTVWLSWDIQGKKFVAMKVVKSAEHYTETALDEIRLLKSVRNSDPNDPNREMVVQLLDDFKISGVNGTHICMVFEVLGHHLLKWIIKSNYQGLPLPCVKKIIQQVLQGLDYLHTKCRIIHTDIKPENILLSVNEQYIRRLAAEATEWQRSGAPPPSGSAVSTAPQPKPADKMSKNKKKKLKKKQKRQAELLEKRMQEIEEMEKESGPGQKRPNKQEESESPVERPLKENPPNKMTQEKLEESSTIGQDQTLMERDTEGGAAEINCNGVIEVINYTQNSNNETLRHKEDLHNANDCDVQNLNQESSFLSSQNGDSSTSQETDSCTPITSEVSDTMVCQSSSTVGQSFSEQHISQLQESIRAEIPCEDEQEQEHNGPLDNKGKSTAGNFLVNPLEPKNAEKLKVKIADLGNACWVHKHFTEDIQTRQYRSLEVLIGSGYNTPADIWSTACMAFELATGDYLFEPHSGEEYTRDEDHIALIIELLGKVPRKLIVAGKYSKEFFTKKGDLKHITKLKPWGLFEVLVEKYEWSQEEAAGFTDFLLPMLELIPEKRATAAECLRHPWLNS

In the case of `CNC(=O)c1cccc(C#Cc2cncnc2Nc2ccc(OCc3cccc(F)c3)c(Cl)c2)c1`, the inhibition was 0.63% in experiment [1]; -4.28% in experiment [2]; -0.55% in experiment [3]; -0.67% in experiment [4]; 3.2% in [5]; 1.64% in experiment [6]. Also, the inhibition in experiment [7] is 1.73%; in [8], -0.77%; in experiment [9], -0.49%; in [10] it was 0.07%; in experiment [11], -0.21%; in experiment [12] it was -1.88%. Besides, the inhibition in experiment [13] was 0.32%; in experiment [14], 0.38%; in [15] it was -2.56%; in [16], 0.74%; in experiment [17], -1.1%; in experiment [18] it was 1.78%. For the same molecule, the inhibition in experiment [19] came out at 1.45%; in experiment [20] it was 0.36%.

`Nc1ncc(-c2cccc(S(N)(=O)=O)c2)c2scc(-c3ccc(F)c(Cl)c3)c12`: the inhibition in experiment [1] was 5.48%; in experiment [2] it was -1.03%; in [3], 0.1%; in experiment [4] it was 13.9%; in experiment [5], 55.9%; in [6], 21.8%. Besides, the inhibition is 62.3% in [7]; 3.01% in experiment [8]; 1.94% in experiment [9]; 2.88% in experiment [10]; 3.12% in experiment [11]; -2.06% in [12]. Also, the inhibition is -3.1% in experiment [13]; 4.44% in experiment [14]; 8.82% in experiment [15]; 1.02% in [16]; 3.18% in [17]; 7.12% in experiment [18]. Moreover, the inhibition is 1.6% in [19] and -0.6% in experiment [20].

Take `CCN(CC)S(=O)(=O)c1ccc(OC)c(Nc2ncc(-c3ccccc3)o2)c1`: the inhibition in experiment [1] came to 4.26%; in [2], 0.09%; in [3], 0.88%; in experiment [4] it was 1.78%; in experiment [5], 1.27%; in [6], 3.74%. The inhibition in experiment [7] was 4.45%; in experiment [8] it was -0.22%; in experiment [9], -0.16%; in [10], -2.06%; in experiment [11], 0.41%; in [12], 1.34%. Moreover, the inhibition in experiment [13] was 2.14%; in experiment [14], -0.56%; in experiment [15] it was -2.02%; in [16], -0.81%; in experiment [17], -1.28%; in experiment [18] it was 1.63%. Further, the inhibition in experiment [19] came to 0.66%; in experiment [20], 0.47%.

`COc1cc2c(cc1Nc1nc(Nc3ccsc3C(N)=O)c3cc[nH]c3n1)N(C(=O)CN(C)C)CCC2(C)C`: the inhibition in [1] was 3.62%; in experiment [2], 0.09%; in experiment [3] it was 3.51%; in [4], 4.03%; in experiment [5], 10.7%; in [6], 5.19%. For the same molecule, the inhibition in [7] is 8.81%; in experiment [8], 2.03%; in [9] it was 9.12%; in [10], 1.64%; in experiment [11], 4.23%; in experiment [12] it was -1.82%. In addition, the inhibition is 15.8% in experiment [13]; 4.65% in [14]; 5.27% in [15]; 2.82% in [16]; 13.9% in [17]; -0.32% in [18]. Besides, the inhibition was -1.38% in experiment [19] and 3.22% in experiment [20].

In the case of `Fc1cccc(COc2ccc(Nc3ncnc4sc(-c5ccco5)cc34)cc2Cl)c1`, the inhibition in experiment [1] is 4.3%; in [2] it was -0.82%; in [3] it was 1.38%; in [4], 7.31%; in [5] it was 6.29%; in experiment [6], 4.57%. For the same molecule, the inhibition in experiment [7] is 6.75%; in [8] it was 4.02%; in experiment [9], 3.46%; in experiment [10], 3.22%; in experiment [11], 4.18%; in [12], -1.79%. In addition, the inhibition in experiment [13] was -2.01%; in [14], 6.18%; in [15] it was 17.2%; in [16], 2.28%; in [17], 12.4%; in experiment [18] it was -1.28%. The inhibition was 0.68% in experiment [19] and 0% in experiment [20].

`CC(=O)Nc1cccc(C#Cc2cncnc2Nc2ccc(OCc3cccc(F)c3)c(Cl)c2)c1`: the inhibition in [1] was 3.68%; in [2] it was 1.32%; in experiment [3], -0.25%; in [4] it was 3.3%; in experiment [5] it was 5.63%; in [6], 0.27%. The inhibition in experiment [7] was 1.34%; in experiment [8], 2.42%; in experiment [9], 2.73%; in experiment [10], 0.58%; in experiment [11] it was 1.97%; in experiment [12] it was -1.41%. Moreover, the inhibition in experiment [13] was -3.44%; in experiment [14], 1.85%; in experiment [15], 1.66%; in experiment [16] it was 2.58%; in experiment [17], 0.8%; in experiment [18], -0.32%. Besides, the figures for the inhibition in experiment [19] and in experiment [20] were -1.07% and -0.47%, respectively.

With `COc1ccc(-c2oc3ncnc(N)c3c2-c2ccc(NC(=O)Nc3cc(C(F)(F)F)ccc3F)cc2)cc1`, the inhibition came out at 4.66% in [1]; 2.74% in [2]; 48.7% in experiment [3]; 4.62% in [4]; 30.4% in experiment [5]; 5.32% in [6]. In addition, the inhibition was 37.8% in [7]; 1.95% in experiment [8]; 15.3% in experiment [9]; -3.37% in experiment [10]; 17.6% in experiment [11]; 1.18% in [12]. Further, the inhibition is 34.5% in experiment [13]; 2.34% in experiment [14]; 20.6% in experiment [15]; 2.28% in experiment [16]; 22.4% in experiment [17]; 6.88% in [18]. Besides, the results for the inhibition in experiment [19] and in experiment [20] were 5.84% and 0.16%, respectively.
